Source: PubChem
Sampled rows, rich in hits. Any-hit rate of the full collection: about 3.4%.
GalR3 antagonist: human GalR3 antagonism | inhibition, % at 3 µM | HEK293 GalR3-CNG cAMP membrane potential fluorescence; galR3 body fused to GalR1 C-terminus | actives 0.44% (n = 360,000) | O60755;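 active means inhibition above the screen-wide average plus 3 SD, cut at about 13% in these data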;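 further: forskolin and galanin both at EC90 stimulate the cells; cAMP rise reported by CNG channel membrane potential dye signal; 0% = forskolin plus galanin with DMSO and 100% = forskolin alone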
SMARCA2 act: SMARCA2 function activation, primary screen; MG213 cells, MMTV-luciferase reporter, dexamethasone, overnight; actives 1% (n = 370,000); activation, % at 9.1 µM; in the data active means activation above about 7.8%;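 further: 0% = vehicle wells and 100% = reference activator wells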
FXN GAA850 act: frataxin GAA850 promoter activation | HEK293 lucGAA850 FXN promoter luciferase reporter, 24 h; percent of 10 µM SAHA response | activation, % at 6 µM | actives 0.56% (n = 360,000) | AID 540364;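 active means activation above the average of all compounds screened plus 3 SD, cutoff fixed separately per campaign, cut at about 7.5% in these data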;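 further: 0% = DMSO wells and 100% = 10 µM SAHA wells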
Gli-Sufu block: blocks Gli-Sufu signaling in a luciferase reporter; Sufu-KO-LIGHT fibroblasts, Gli luciferase reporter luminescence; inhibition, % at 5 µM; actives 0.74% (n = 340,000); AID 588413;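 active means inhibition above about 55%, limit read from the data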;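 further: 0% = DMSO-treated cells and 100% = wells with medium but no cells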
Cardio protect: protects H9c2 cardiomyocytes from peroxide injury; H2O2 injury protection, ATPLite, 2 h; protection from H2O2 cell death, % at 20 µM; actives 0.63% (n = 360,000); AID 588492;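 active means compounds giving at least 50% protection of heart cells from peroxide-induced death in the single-dose screen, raw or plate-pattern-corrected value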;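 further: 0% = DMSO wells with peroxide and 100% = DMSO wells without peroxide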
COUP-TFII inh: inhibitors of human COUP-TFII (NR2F2); P24468; HEK293T NGFI-A luciferase reporter, luminescence; inhibition, % at 8.6 µM; actives 0.7% (n = 370,000); AID 686940;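 active means inhibition above a per-plate cutoff, mean inhibition of test wells between control levels plus 3 SD, cut at about 38% in these data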;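 further: cells cotransfected with COUP-TFII expression vector driving the NGFI-A reporter; 0% = median of COUP-TF2 test wells and 100% = reporter-only cells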
Target sequence (P24468 whole entry, looked up): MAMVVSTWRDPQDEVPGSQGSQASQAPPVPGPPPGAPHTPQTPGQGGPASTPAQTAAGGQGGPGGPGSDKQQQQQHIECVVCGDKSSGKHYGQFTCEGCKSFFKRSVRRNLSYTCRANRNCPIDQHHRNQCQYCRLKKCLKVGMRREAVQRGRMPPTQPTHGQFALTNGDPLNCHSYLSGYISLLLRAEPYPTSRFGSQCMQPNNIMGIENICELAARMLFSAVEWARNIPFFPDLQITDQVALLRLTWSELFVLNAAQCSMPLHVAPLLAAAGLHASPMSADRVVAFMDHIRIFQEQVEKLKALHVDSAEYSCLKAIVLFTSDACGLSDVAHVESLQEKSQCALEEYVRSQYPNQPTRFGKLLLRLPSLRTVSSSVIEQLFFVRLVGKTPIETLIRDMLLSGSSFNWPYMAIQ
SMARCA2 act conf: SMARCA2 activation, confirmation screen; activation, % at 9.1 µM; actives 30% (n = 3,500); MG213 cells, MMTV-luciferase with dexamethasone, luminescence, overnight; MG213 cells expressing E1A, Rb sequestered; DMSO wells 0%, reference activator 100%; shares compounds with SMARCA2 act;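 active means activation above its plate's cutoff, the mean activation of tested wells plus 3 SD, cut at about 7.9% in these data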
VP16 Luc act: GAL4-VP16 reporter activation counter-screen; shares compounds with SMARCA2 act; HEK293 GAL4-VP16 pG5luc reporter, luciferase luminescence; scaled: DMSO wells 0%, SAHA wells 100%; activation, % at 9.1 µM; actives 41% (n = 3,500);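 active means activation above the solvent-only control well mean plus 3 SD, averaged across control plates, cut at about 5.2% in these data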
VP16 Luc counter: inhibits VP16 reporter, flagging COUP-TFII antagonist hits; shares compounds with COUP-TFII inh; HEK293 Gal4-VP16 luciferase reporter, luminescence; inhibition, % at 8.5 µM; actives 25% (n = 2,500); AID 687007; in the data active means inhibition above about 13%
NR2F2 inh conf: COUP-TFII (NR2F2) inhibition, confirmation assay | shares compounds with COUP-TFII inh | HEK293 NGFI-A luciferase reporter, luminescence | inhibition, % at 8.5 µM | actives 45% (n = 2,500);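 active means mean inhibition over three repeats above a set limit taken from the earlier primary screen, cut at about 38% in these data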;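 further: 100% = cells given the luciferase reporter alone without the COUP-TF2 vector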
* hit, by the source's call.

How did O=C(C1CCCCC1)N1Cc2ccccc2-n2nncc2C1 do in these assays?
GalR3 antagonist: -6; SMARCA2 act: 0; FXN GAA850 act: 0; Cardio protect: 0; COUP-TFII inh: 2

Results for ClCCN(CCCl)c1ccc(-n2cnc3c(Cl)ncnc32)cc1 ?
GalR3 antagonist: -12; SMARCA2 act: 16*; FXN GAA850 act: -6; Gli-Sufu block: 14; Cardio protect: 8; COUP-TFII inh: -10; SMARCA2 act conf: -3; VP16 Luc act: 0

How did O=c1ccc2c(O)c3ccoc3cc2o1 do in these assays?
GalR3 antagonist: 0; SMARCA2 act: -2; FXN GAA850 act: 2; Cardio protect: 2; COUP-TFII inh: 15

What do the screens show for `CC(=O)Nc1ccc(S(=O)(=O)N2Cc3cnnn3-c3ccccc3C2C#N)cc1` (stereo not drawn)?
GalR3 antagonist: 3; SMARCA2 act: 9.7*; FXN GAA850 act: -2; Gli-Sufu block: 3; Cardio protect: 18; COUP-TFII inh: -9; SMARCA2 act conf: -1; VP16 Luc act: 1

What do the screens show for `CC[C@@H]1C[C@H]2CC[C@H](O2)[C@H](C)C(=O)O[C@@H](C)C[C@@H]2CC[C@@H](O2)[C@@H](C)C(=O)O[C@H](C)C[C@H]2CC[C@H](O2)[C@H](C)C(=O)O[C@@H](C)C[C@@H]2CC[C@@H](O2)[C@@H](C)C(=O)O1`?
GalR3 antagonist: -1; SMARCA2 act: -6; COUP-TFII inh: 85*; VP16 Luc counter: 24*; NR2F2 inh conf: 72*

What do the screens show for `COc1ccc(CN2Cc3cnnn3-c3ccccc3C2c2ccccc2)cc1` (stereo not drawn)?
GalR3 antagonist: -7; SMARCA2 act: -3; FXN GAA850 act: -3; Gli-Sufu block: -4; Cardio protect: -11; COUP-TFII inh: 10

How did O=c1c2ccccc2nc(/C=C/c2ccc([N+](=O)[O-])o2)n1-c1ccc(O)cc1 do in these assays?
GalR3 antagonist: 2; SMARCA2 act: 9.5*; FXN GAA850 act: -13; Gli-Sufu block: 75*; Cardio protect: 17; COUP-TFII inh: -14; SMARCA2 act conf: -14; VP16 Luc act: 1

What do the screens show for `CCn1c(O)c(/C=N/NC(=O)c2ccccc2)c(=O)n(CC)c1=S`?
GalR3 antagonist: -5; SMARCA2 act: 8.1*; FXN GAA850 act: 5; Gli-Sufu block: 7; Cardio protect: 14; COUP-TFII inh: -6; SMARCA2 act conf: 5; VP16 Luc act: 2

What do the screens show for `COCCN(C(=O)COC(=O)Cc1ccccc1)c1c(N)n(Cc2ccccc2)c(=O)[nH]c1=O`?
GalR3 antagonist: -2; SMARCA2 act: 0; FXN GAA850 act: -1; Gli-Sufu block: -5; Cardio protect: 0; COUP-TFII inh: -7

How did C[C@]12CC3CC(N)(C1)C[C@@](C)(C3)C2 do in these assays?
SMARCA2 act: -4; FXN GAA850 act: -3; Gli-Sufu block: 3; Cardio protect: 8; COUP-TFII inh: -5

What do the screens show for `C=CCn1c(O)c(C=NC2CCN(Cc3ccccc3)CC2)c(=O)[nH]c1=O`?
GalR3 antagonist: -5; SMARCA2 act: -2; FXN GAA850 act: 0; Gli-Sufu block: 2; Cardio protect: 3; COUP-TFII inh: -3

What do the screens show for `CN(C)C(=O)Oc1ccc(OC(=O)N(C)C)cc1`?
GalR3 antagonist: -4; SMARCA2 act: 4; FXN GAA850 act: -1; Gli-Sufu block: 0; Cardio protect: 1; COUP-TFII inh: 17

How did COc1cccc(-n2c(CN3CCOCC3)nc3ccc([N+](=O)[O-])cc3c2=O)c1 do in these assays?
GalR3 antagonist: -9; SMARCA2 act: 11*; FXN GAA850 act: 1; Gli-Sufu block: 8; Cardio protect: 3; COUP-TFII inh: 14; SMARCA2 act conf: 5; VP16 Luc act: 1

What do the screens show for `c1ccc(Cc2cnc(N3CCNCC3)nc2)cc1`?
GalR3 antagonist: -7; SMARCA2 act: -3; COUP-TFII inh: 3

How did COc1cc2c3cc1Oc1cc(ccc1O)C[C@@H]1c4c(cc(OC)c(O)c4Oc4ccc(cc4)C[C@H]3N(C)CC2)CCN1C do in these assays?
SMARCA2 act: 10*; FXN GAA850 act: -2; Gli-Sufu block: 15; Cardio protect: -14; COUP-TFII inh: -15; SMARCA2 act conf: 16*; VP16 Luc act: 1

Results for Cc1cc(C(=O)CS(=O)(=O)c2ccccc2)cc(C)c1OC(=O)N(C)C ?
GalR3 antagonist: -2; SMARCA2 act: 13*; FXN GAA850 act: 3; Gli-Sufu block: -46; Cardio protect: -13; COUP-TFII inh: -22; SMARCA2 act conf: 7; VP16 Luc act: 8.8*

How did CCC1CCCCN1CC(=O)c1ccc(OC(F)F)cc1 (stereo not drawn) do in these assays?
GalR3 antagonist: -13; SMARCA2 act: 14*; FXN GAA850 act: -1; Gli-Sufu block: 3; Cardio protect: -4; COUP-TFII inh: 4; SMARCA2 act conf: -4; VP16 Luc act: 1

Results for Nc1ccccc1C(=O)OCC(=O)N1CCc2ccccc21 ?
GalR3 antagonist: -5; SMARCA2 act: 8.7*; FXN GAA850 act: 3; Gli-Sufu block: -22; Cardio protect: -2; COUP-TFII inh: -26; SMARCA2 act conf: 7; VP16 Luc act: 7.5*

Results for COc1ccc(C(c2nnnn2-c2c(C)cccc2C)N2CCC3(CC2)C(=O)NCN3c2ccccc2)cc1 (stereo not drawn) ?
GalR3 antagonist: -6; SMARCA2 act: -6; Cardio protect: 6; COUP-TFII inh: 9

How did COc1ccc(N2C(=O)CC(N3CC=C(c4ccccc4)CC3)C2=O)cc1 (stereo not drawn) do in these assays?
GalR3 antagonist: -4; SMARCA2 act: 11*; FXN GAA850 act: -1; Gli-Sufu block: -1; Cardio protect: -23; COUP-TFII inh: -20; SMARCA2 act conf: -1; VP16 Luc act: 1

Results for O=C(CSC1c2ccccc2-c2ccccc21)N/N=C/c1ccc(C(=O)O)cc1 ?
GalR3 antagonist: -7; SMARCA2 act: -1; FXN GAA850 act: 2; Gli-Sufu block: -16; Cardio protect: 7; COUP-TFII inh: -12
